About 2,000 (36%) of roughly 5,500 compounds were called active. Not shown: some 18% with an inconclusive outcome. The list shows a part of the results. Unmarked numbers belong to inactive results. Rule as the data show it: active = normalized growth mostly below about 0.91 (no sharp cut-off); inconclusive = no clear call, values can overlap the other calls; inactive = mostly above about 0.92.
Assay: chemical genetic growth profiling, strain panel (AID 1159580);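 also: tested at 20 µM; growth read once vehicle control cultures reached saturation at 30 °C; 1 = growth at the plate median or of vehicle wells; lower values mean less growth of the strain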
Conditions: S. cerevisiae deletion strains, growth OD
[1] = locus YDL101C, strain DUN1, stronger effect = lower value
[2] = locus YHR030C, strain SLT2, stronger effect = lower value
[3] = locus YAL013W, strain DEP1, stronger effect = lower value
[4] = locus YBR229C, strain ROT2, stronger effect = lower value
[5] = locus YDL134C, strain PPH21, stronger effect = lower value
[6] = locus YDR150W, strain NUM1, stronger effect = lower value
[7] = locus YEL061C, strain CIN8, stronger effect = lower value
[8] = locus YGR078C, strain PAC10, stronger effect = lower value
[9] = locus YHR087W, strain rtc3, stronger effect = lower value
[10] = locus YJR075W, strain HOC1, stronger effect = lower value
[11] = locus YLR039C, strain RIC1, stronger effect = lower value
[12] = locus YLR058C, strain SHM2 (second series), stronger effect = lower value
[13] = locus YLR085C, strain ARP6, stronger effect = lower value
[14] = locus YLR262C, strain YPT6, stronger effect = lower value
[15] = locus YML094W, strain GIM5, stronger effect = lower value
[16] = locus YMR219W, strain ESC1, stronger effect = lower value
[17] = locus YMR263W, strain SAP30, stronger effect = lower value
[18] = locus YMR307W, strain GAS1, stronger effect = lower value
[19] = locus YNL153C, strain GIM3, stronger effect = lower value
[20] = locus YNL298W, strain CLA4 (second series), stronger effect = lower value
[21] = locus YNL322C, strain KRE1, stronger effect = lower value
[22] = locus YNR030W, strain Alg12, stronger effect = lower value
[23] = locus YPL055C, strain LGE1, stronger effect = lower value
[24] = locus YPL241C, strain CIN2, stronger effect = lower value
[25] = locus YPR135W, strain CTF4, stronger effect = lower value

CCc1ccn2cc(Nc3ccccc3Cl)nc2c1
normalized growth (locus YAR019C, strain CDC15, stronger effect = lower value): 0.983 | normalized growth (locus YBL105C, strain PKC1, stronger effect = lower value): 0.976 | normalized growth (locus YBR135W, strain CKS1, stronger effect = lower value): 0.98 | normalized growth (locus YBR136W, strain MEC1, stronger effect = lower value): 0.968 | normalized growth (locus YBR160W, strain CDC28, stronger effect = lower value): 0.971 | normalized growth (locus YDL017W, strain CDC7, stronger effect = lower value): 0.974 | normalized growth (locus YDL028C, strain MPS1, stronger effect = lower value): 0.98 | normalized growth [1]: 0.982 | normalized growth (locus YDL108W, strain KIN28, stronger effect = lower value): 0.976 | normalized growth (locus YDL132W, strain cdc53, stronger effect = lower value): 0.985 | normalized growth (locus YDL214C, strain PRR2, stronger effect = lower value): 0.945 | normalized growth (locus YDR052C, strain DBF4, stronger effect = lower value): 0.993 | normalized growth (locus YDR054C, strain cdc34, stronger effect = lower value): 0.959 | normalized growth (locus YDR226W, strain ADK1, stronger effect = lower value): 0.985 | normalized growth (locus YDR477W, strain SNF1, stronger effect = lower value): 0.947 | normalized growth (locus YER123W, strain YCK3, stronger effect = lower value): 0.898 | normalized growth (locus YER133W, strain GLC7, stronger effect = lower value): 0.947 | normalized growth (locus YFL009W, strain cdc4, stronger effect = lower value): 0.983 | normalized growth (locus YFL029C, strain CAK1, stronger effect = lower value): 0.98 | normalized growth (locus YFR003C, strain YPI1, stronger effect = lower value): 0.973 | normalized growth (locus YFR019W, strain FAB1, stronger effect = lower value): 0.948 | normalized growth (locus YFR028C, strain CDC14, stronger effect = lower value): 0.978 | normalized growth (locus YGR040W, strain KSS1, stronger effect = lower value): 0.91 | normalized growth (locus YGR052W, strain FMP48, stronger effect = lower value): 1.01 | normalized growth (locus YGR092W, strain DBF2, stronger effect = lower value): 0.898 | normalized growth [2]: 0.965 | normalized growth (locus YHR079C, strain IRE1, stronger effect = lower value): 0.96 | normalized growth (locus YHR082C, strain KSP1, stronger effect = lower value): 0.998 | normalized growth (locus YHR205W, strain SCH9, stronger effect = lower value): 0.959 | normalized growth (locus YIL147C, strain SLN1, stronger effect = lower value): 0.973 | normalized growth (locus YJL095W, strain BCK1, stronger effect = lower value): 0.96 | normalized growth (locus YJL128C, strain PBS2, stronger effect = lower value): 0.967 | normalized growth (locus YJL157C, strain FAR1, stronger effect = lower value): 0.906 | normalized growth (locus YJR016C, strain ILV3, stronger effect = lower value): 0.987 | normalized growth (locus YJR066W, strain TOR1 (second series), stronger effect = lower value): 0.895 | normalized growth (locus YJR066W, strain TOR1, stronger effect = lower value): 0.973 | normalized growth (locus YKL048C, strain ELM1, stronger effect = lower value): 0.984 | normalized growth (locus YKL067W, strain YNK1, stronger effect = lower value): 0.962 | normalized growth (locus YKL101W, strain HSL1, stronger effect = lower value): 0.949 | normalized growth (locus YKL193C, strain SDS22, stronger effect = lower value): 0.979 | normalized growth (locus YKL203C, strain TOR2, stronger effect = lower value): 0.973 | normalized growth (locus YLR113W, strain HOG1, stronger effect = lower value): 0.916 | normalized growth (locus YLR133W, strain CKI1, stronger effect = lower value): 0.928 | normalized growth (locus YLR403W, strain SFP1, stronger effect = lower value): 0.886 | normalized growth (locus YML070W, strain DAK1, stronger effect = lower value): 0.917 | normalized growth (locus YMR001C, strain CDC5, stronger effect = lower value): 0.978 | normalized growth (locus YMR205C, strain PFK2 (second series), stronger effect = lower value): 0.966 | normalized growth (locus YMR277W, strain FCP1, stronger effect = lower value): 0.981 | normalized growth (locus YNL006W, strain LST8, stronger effect = lower value): 0.997 | normalized growth (locus YNL020C, strain ARK1, stronger effect = lower value): 0.94 | normalized growth (locus YNL161W, strain CBK1, stronger effect = lower value): 0.98 | normalized growth (locus YNL183C, strain NPR1, stronger effect = lower value): 0.973 | normalized growth (locus YNL207W, strain RIO2, stronger effect = lower value): 0.972 | normalized growth (locus YNL222W, strain SSU72, stronger effect = lower value): 0.973 | normalized growth (locus YNL307C, strain MCK1 (second series), stronger effect = lower value): 0.917 | normalized growth (locus YOL078W, strain AVO1, stronger effect = lower value): 0.981 | normalized growth (locus YOL136C, strain PFK27, stronger effect = lower value): 0.926 | normalized growth (locus YOR061W, strain CKA2, stronger effect = lower value): 0.963 | normalized growth (locus YOR119C, strain RIO1, stronger effect = lower value): 0.985 | normalized growth (locus YOR231W, strain MKK1, stronger effect = lower value): 0.905 | normalized growth (locus YOR329C, strain SCD5, stronger effect = lower value): 0.972 | normalized growth (locus YPL031C, strain PHO85, stronger effect = lower value): 0.911 | normalized growth (locus YPL153C, strain RAD53, stronger effect = lower value): 0.912 | normalized growth (locus YPL204W, strain HRR25, stronger effect = lower value): 0.921 | normalized growth (locus YPL209C, strain IPL1, stronger effect = lower value): 0.976 | normalized growth (locus YPL256C, strain CLN2, stronger effect = lower value): 0.917 | normalized growth (locus YPR025C, strain CCL1, stronger effect = lower value): 0.983 | normalized growth (locus YPR106W, strain ISR1, stronger effect = lower value): 0.971 | normalized growth (locus YPR111W, strain DBF20, stronger effect = lower value): 0.97 | normalized growth (strain NNK1, stronger effect = lower value): 0.981 | normalized growth (strain TSCII, stronger effect = lower value): 0.983

O=C1CCC(c2cccs2)=NN1
normalized growth [3]: 0.979 | normalized growth [4]: 1 | normalized growth [1]: 0.974 | normalized growth [5]: 1 | normalized growth [6]: 0.986 | normalized growth [7]: 0.987 | normalized growth [8]: 0.99 | normalized growth [2]: 1.03 | normalized growth [9]: 0.999 | normalized growth (locus YJR043C, strain POL32, stronger effect = lower value): 1 | normalized growth [10]: 1.01 | normalized growth [11]: 0.993 | normalized growth [12]: 1 | normalized growth [13]: 0.998 | normalized growth [14]: 1.02 | normalized growth [15]: 1 | normalized growth [16]: 0.997 | normalized growth [17]: 1.03 | normalized growth [18]: 1.09 | normalized growth [19]: 0.998 | normalized growth [20]: 1.01 | normalized growth [21]: 0.985 | normalized growth [22]: 1 | normalized growth (locus YOL006C, strain TOP1, stronger effect = lower value): 0.99 | normalized growth [23]: 1.01 | normalized growth [24]: 1.05 | normalized growth [25]: 0.901

CC(=O)c1ccc(-c2cccs2)s1
normalized growth [3]: 0.95 | normalized growth [4]: 0.963 | normalized growth [1]: 0.944 | normalized growth [5]: 0.999 | normalized growth [6]: 0.953 | normalized growth [7]: 0.939 | normalized growth [8]: 0.989 | normalized growth [2]: 0.58 (active) | normalized growth [9]: 0.992 | normalized growth (locus YJL187C, strain SWE1, stronger effect = lower value): 0.978 | normalized growth [10]: 0.995 | normalized growth [11]: 0.777 (active) | normalized growth [12]: 0.972 | normalized growth [13]: 0.606 (active) | normalized growth [14]: 0.855 | normalized growth [15]: 0.887 | normalized growth [16]: 0.981 | normalized growth [17]: 1 | normalized growth [18]: 0.95 | normalized growth (locus YNL128W, strain TEP1, stronger effect = lower value): 0.98 | normalized growth [19]: 0.878 (active) | normalized growth [20]: 0.901 | normalized growth [21]: 0.985 | normalized growth [22]: 0.966 | normalized growth [23]: 0.9 | normalized growth [24]: 0.869 | normalized growth [25]: 0.69
